This note sets out measurements from PubChem BioAssay (EPA / NIEHS).

SMILES strings stand for the structures. Results filed as inconclusive are left out. The source made the active and inactive calls. Rule for the calls, unless noted: active = hit-call score of the fitted dose curve at least 0.9, where 1 is the maximum; inconclusive = response in the unintended direction; inactive = score below 0.9.

Assay [1] can be described thus: ATG_TGFb_CIS: Attagene CIS-FACTORIAL HepG2 Assay for human Transforming Growth Factor (TGF) (AID 2282967; active = hit-call score of the fitted dose curve at least 0.9, where 1 is the maximum; inactive = score below 0.9). The settings on record: HepG2 Attagene CIS TGFb reporter, mRNA transcription; actives raise or lower the signal. An outline of the steps: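 Multiplexed cis-reporter HepG2 system, 24 h treatment; mRNA induction read by fluorescence after RT-PCR and CE; DMSO negative control, bidirectional curve fitting.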

Assay [2] can be described thus: ATG_VDRE_CIS: Attagene CIS-FACTORIAL HepG2 Assay for human Vitamin D Receptor Element (VDRE) (AID 2282968; active = hit-call score of the fitted dose curve at least 0.9, where 1 is the maximum; inactive = score below 0.9). The settings on record: HepG2 VDRE cis-reporter transcription, actives raise or lower the signal. An outline of the steps: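 Compounds were applied for 24 h to HepG2 cells transfected with promoter-regulated reporter units. Total RNA was reverse-transcribed, and reporter amplicons were fluorescently labelled and sized by capillary electrophoresis.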

The target of assay [3] is Steroid hormone receptor ERR1 (Homo sapiens) (UniProt P11474). As to the kind of experiment: ATG_ERRa_TRANS: Attagene TRANS-FACTORIAL HepG2 Assay for human Estrogen-Related Receptor alpha (ERRa) (AID 2282971). The settings on record: HepG2 Attagene TRANS reporter, ERRa transactivation. An outline of the steps: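 Reporter transcripts from ERRa-Gal4 chimera activity measured in transiently transfected human HepG2 cells 24 hours after dosing, using RT-PCR with 6-FAM primer extension, HpaI digestion and capillary electrophoresis; DMSO is baseline.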

The nature of assay [4]: ATG_M_19_TRANS: Attagene TRANS-FACTORIAL HepG2 Assay for M19 Transcription Factor (Internal Marker) (AID 2282974). As to conditions: HepG2 Attagene TRANS-FACTORIAL M19 internal marker reporter. An outline of the steps: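 Fluorescence of 6-FAM-labelled reporter cDNA fragments, separated by capillary electrophoresis, served as the readout. These derived from HepG2 cells carrying transfected GAL4-UAS reporter units after 24 h dosing, with DMSO as negative control.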

Assay [5] in a line: ATG_GAL4_TRANS: Attagene TRANS-FACTORIAL HepG2 Assay for GAL4 (Internal Marker) (AID 2282976). The settings on record: HepG2 Attagene TRANS GAL4 internal marker reporter. The procedure, abridged: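 In transfected human HepG2 liver cells dosed 24 h, GAL4 reporter mRNA serves as a baseline marker. Detection by RT-PCR with fluorescent capillary electrophoresis, activity fitted upward relative to DMSO.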

Assay [6] deals with Glucocorticoid receptor (Homo sapiens) (UniProt P04150). As to the kind of experiment: ATG_GR_TRANS: Attagene TRANS-FACTORIAL HepG2 Assay for human Glucocorticoid Receptor (GR) (AID 2282978).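 Note: activators score as hits since higher reporter transcript over DMSO is fitted.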 The settings on record: HepG2 Attagene TRANS GR reporter, mRNA transcription. An outline of the steps: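 Fluorescent capillary-electrophoresis quantitation of reporter mRNA is the readout, taken 24 h after dosing human HepG2 cells carrying transiently transfected GAL4-UAS reporter units activated by chimeric NR-GAL4 fusions; activity scored as induction over DMSO.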
Sequence of Glucocorticoid receptor (Homo sapiens) (P04150 whole entry, looked up, the tested form may be a part): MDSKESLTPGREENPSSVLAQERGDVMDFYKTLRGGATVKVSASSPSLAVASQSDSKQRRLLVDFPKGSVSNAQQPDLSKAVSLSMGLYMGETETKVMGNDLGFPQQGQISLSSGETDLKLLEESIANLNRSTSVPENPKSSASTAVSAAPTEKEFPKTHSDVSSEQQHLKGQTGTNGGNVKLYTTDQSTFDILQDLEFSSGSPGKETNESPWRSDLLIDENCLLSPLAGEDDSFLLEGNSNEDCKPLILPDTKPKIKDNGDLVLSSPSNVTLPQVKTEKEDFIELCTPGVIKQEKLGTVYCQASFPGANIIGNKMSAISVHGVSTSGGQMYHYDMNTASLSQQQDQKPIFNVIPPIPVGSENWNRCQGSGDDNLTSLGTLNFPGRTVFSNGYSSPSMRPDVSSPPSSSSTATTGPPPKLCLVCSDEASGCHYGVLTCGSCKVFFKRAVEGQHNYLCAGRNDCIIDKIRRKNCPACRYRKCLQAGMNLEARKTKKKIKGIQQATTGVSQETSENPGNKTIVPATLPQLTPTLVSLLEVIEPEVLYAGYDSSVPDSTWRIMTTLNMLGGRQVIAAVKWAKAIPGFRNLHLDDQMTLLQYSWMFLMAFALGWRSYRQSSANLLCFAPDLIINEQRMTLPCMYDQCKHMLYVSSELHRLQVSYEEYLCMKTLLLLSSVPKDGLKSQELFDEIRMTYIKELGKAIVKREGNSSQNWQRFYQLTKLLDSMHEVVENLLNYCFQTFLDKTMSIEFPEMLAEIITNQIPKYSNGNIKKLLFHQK

Assay [7] has as its target Bile acid receptor (Homo sapiens) (UniProt Q96RI1). As to the kind of experiment: ATG_FXR_TRANS: Attagene TRANS-FACTORIAL HepG2 Assay for Farnesoid X Receptor (FXR) (AID 2282979).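 Note: hits raise reporter mRNA above DMSO so AC50 marks FXR activation.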 The settings on record: HepG2 Attagene TRANS FXR-GAL4 reporter transcription. An outline of the steps: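 Reporter transcripts from transfected HepG2 cells were measured 24 h after dosing, using RT-PCR with capillary electrophoresis of 6-FAM-labelled fragments. The read-out reflects activity of exogenous FXR-Gal4 chimera on GAL4-UAS units, with induction relative to DMSO.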

Assay [8] has as its target Oxysterols receptor LXR-beta (Homo sapiens) (UniProt P55055). In words: ATG_LXRb_TRANS: Attagene TRANS-FACTORIAL HepG2 Assay for human Liver X Receptor beta (LXRb) (AID 2282981). The settings on record: HepG2 Attagene TRANS GAL4-LXRb reporter, mRNA. The procedure, abridged:
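Multiplexed reporter assay, HepG2, 24 h dosing. Fluorescence of labelled RT-PCR products after capillary electrophoresis gives transcript level; positive fitting direction relative to DMSO.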

The nature of assay [9]: ATG_M_06_TRANS: Attagene TRANS-FACTORIAL HepG2 Assay for M06 Transcription Factor (Internal Marker) (AID 2282983). The settings on record: HepG2 Attagene TRANS M06 internal marker reporter. The procedure, abridged: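 Background-control reporter readout: after 24 h chemical exposure of transiently transfected HepG2 (GAL4-UAS reporter units), mRNA quantified by RT-PCR with fluorescent labeling and capillary electrophoresis. Gain-of-signal fitting against DMSO baseline.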

A short description of assay [10]: ATG_M_32_TRANS: Attagene TRANS-FACTORIAL HepG2 Assay for M32 Transcription Factor (Internal Marker) (AID 2282984). The settings on record: HepG2 Attagene TRANS M32 internal marker reporter. An outline of the steps: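 Internal-marker readout from a multiplexed transcription reporter panel. HepG2 cells were transfected with GAL4-UAS reporter units, treated 24 hours, and reporter transcript levels determined by fluorescence after RT-PCR and capillary separation.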

Assay [11] deals with Transcriptional activator Myb (Homo sapiens) (UniProt P10242). As to the kind of experiment: ATG_Myb_CIS: Attagene CIS-FACTORIAL HepG2 Assay for human Myeloblastosis (Myb) Proto-Oncogene Transcription Factor (AID 2282986; active = hit-call score of the fitted dose curve at least 0.9, where 1 is the maximum; inactive = score below 0.9). The settings on record: HepG2 Attagene CIS-FACTORIAL Myb reporter transcription; actives raise or lower the signal. The procedure, abridged:
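Reporter transcript levels, quantified by fluorescent RT-PCR and capillary electrophoresis, serve as the read-out. Transfected HepG2 cells carrying cis-promoter reporter units are dosed for 24 hours, and curves are fitted bidirectionally against DMSO controls.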

Assay [12] has as its target Nuclear respiratory factor 1 (Homo sapiens) (UniProt Q16656). In words: ATG_NRF1_CIS: Attagene CIS-FACTORIAL HepG2 Assay for human Nuclear Respiratory Factor 1 (NRF1) Orphan Gene (AID 2282987; active = hit-call score of the fitted dose curve at least 0.9, where 1 is the maximum; inactive = score below 0.9). As to conditions: HepG2 NRF1 cis-element reporter, Attagene multiplex; actives raise or lower the signal. An outline of the steps: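 Multiplexed cis-reporter assay, HepG2 cells, 24 h treatment. Total RNA → oligo(dT) RT → PCR with reporter-specific primers → 6-FAM primer extension → HpaI cut → CE. Bidirectional fit vs DMSO.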

For assay [13], the target named is X-box-binding protein 1 (Homo sapiens) (UniProt P17861). As to the kind of experiment: ATG_Xbp1_CIS: Attagene CIS-FACTORIAL HepG2 Assay for human X-box Binding Protein 1 (XBP1) (AID 2282972; active = hit-call score of the fitted dose curve at least 0.9, where 1 is the maximum; inactive = score below 0.9). As to conditions: HepG2 XBP1 cis-element reporter, Attagene multiplex; actives raise or lower the signal. An outline of the steps:
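Human hepatoma HepG2, cis-element reporter system, 24 h treatment; mRNA quantified by RT-PCR/CE fluorescence; fit relative to DMSO.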

Assay [14] addresses Oxysterols receptor LXR-alpha (Homo sapiens) (UniProt Q13133). In words: ATG_LXRa_TRANS: Attagene TRANS-FACTORIAL HepG2 Assay for human Liver X Receptor alpha (LXRa) (AID 2282980). The settings on record: HepG2 Attagene TRANS reporter, LXRa transactivation. The procedure, abridged:
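Chemical-induced reporter mRNA measured by RT-PCR with fluorescent labelling and capillary electrophoresis after 24 h dosing of transiently transfected HepG2 cells expressing exogenous NR-Gal4 chimeras; increases scored against DMSO baseline.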

Assay [15] has as its target Nuclear receptor subfamily 4 group A member 2 (Homo sapiens) (UniProt P43354). As to the kind of experiment: ATG_NURR1_TRANS: Attagene TRANS-FACTORIAL HepG2 Assay for human Nuclear Receptor Related Protein 1 (NURR1) (AID 2282985). The settings on record: HepG2 Attagene TRANS reporter, mRNA readout. An outline of the steps: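 Endpoint: reporter mRNA increase relative to DMSO. HepG2 cells transfected with reporter units, treated 24 h; RNA processed by RT-PCR, labelling, HpaI digestion and capillary electrophoresis.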

Assay [16] addresses Estrogen-related receptor gamma (Homo sapiens) (UniProt P62508). As to the kind of experiment: ATG_ERRg_TRANS: Attagene TRANS-FACTORIAL HepG2 Assay for human Estrogen-Related Receptor gamma (ERRg) (AID 2282977).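 Note: hits increase reporter signal over DMSO so potencies reflect activators.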 The settings on record: HepG2 Attagene TRANS reporter, ERRg transactivation. An outline of the steps: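 Exogenous NR-Gal4 chimera activity measured as reporter transcript induction after 24 h in transiently transfected HepG2 cells. RNA reverse-transcribed, PCR-amplified, 6-FAM-labelled and resolved by capillary electrophoresis; increase over DMSO baseline.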

Assay [17] concerns the target Hepatocyte nuclear factor 4-alpha (Homo sapiens) (UniProt P41235). In words: ATG_HNF4a_TRANS: Attagene TRANS-FACTORIAL HepG2 Assay for human Hepatocyte Nuclear Factor 4 alpha (HNF4a) (AID 2282982). The settings on record: HepG2 HNF4a transactivation reporter, mRNA readout. An outline of the steps:
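Endpoint reflects transcriptional activation of a GAL4-UAS reporter by an HNF4a-GAL4 chimera in transfected HepG2 cells, 24 h post-dosing. Fluorescence from RT-PCR products separated by capillary electrophoresis; DMSO baseline.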

Assay [18] concerns the target Nuclear receptor subfamily 1 group I member 3 (Homo sapiens) (UniProt Q14994). As to the kind of experiment: ATG_CAR_TRANS: Attagene TRANS-FACTORIAL HepG2 Assay for human Constitutive Androstane Receptor (CAR) (AID 2282969).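 Note: activators raise reporter mRNA above DMSO so AC50 marks induction.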 As to conditions: HepG2 Attagene TRANS-FACTORIAL CAR reporter. The procedure, abridged:
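Transiently transfected HepG2, multiplex TRANS reporters (CAR-Gal4 chimera driving GAL4-UAS reporter). 24 h dosing. Readout: reporter transcript by RT-PCR + capillary electrophoresis, fluorescence intensity; positive direction vs DMSO.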

Assay [19] deals with Estrogen receptor (Homo sapiens) (UniProt P03372). As to the kind of experiment: ATG_ERa_TRANS: Attagene TRANS-FACTORIAL HepG2 Assay for human Estrogen Receptor alpha (ERa) (AID 2282970). The settings on record: HepG2 Attagene TRANS ERa GAL4 reporter, mRNA. The procedure, abridged: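 Reporter transcripts were measured 24 h after dosing by RT-PCR with fluorescent primer extension and capillary electrophoresis. The system is transiently transfected HepG2 expressing exogenous NR-Gal4 chimeras driving GAL4-UAS reporters; DMSO is the baseline.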

Sequence of Nuclear receptor subfamily 4 group A member 2 (Homo sapiens) (P43354 whole entry, looked up): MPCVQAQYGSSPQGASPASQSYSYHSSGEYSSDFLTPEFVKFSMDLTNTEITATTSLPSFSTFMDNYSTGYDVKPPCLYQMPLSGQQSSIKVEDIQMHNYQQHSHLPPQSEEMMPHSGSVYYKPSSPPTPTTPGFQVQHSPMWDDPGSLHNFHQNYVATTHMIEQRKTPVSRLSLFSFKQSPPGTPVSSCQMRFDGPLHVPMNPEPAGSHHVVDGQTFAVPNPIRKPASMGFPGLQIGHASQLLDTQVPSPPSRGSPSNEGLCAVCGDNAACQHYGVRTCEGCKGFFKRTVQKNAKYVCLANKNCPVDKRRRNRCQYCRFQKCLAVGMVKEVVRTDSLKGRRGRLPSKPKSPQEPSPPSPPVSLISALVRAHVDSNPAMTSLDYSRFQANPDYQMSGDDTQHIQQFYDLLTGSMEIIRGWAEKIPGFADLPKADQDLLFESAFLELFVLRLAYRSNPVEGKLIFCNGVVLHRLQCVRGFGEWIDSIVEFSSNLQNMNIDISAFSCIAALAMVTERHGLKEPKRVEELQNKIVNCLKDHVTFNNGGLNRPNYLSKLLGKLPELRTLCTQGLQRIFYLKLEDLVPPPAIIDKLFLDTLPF
Sequence of Oxysterols receptor LXR-beta (Homo sapiens) (P55055 whole entry, looked up, the tested form may be a part): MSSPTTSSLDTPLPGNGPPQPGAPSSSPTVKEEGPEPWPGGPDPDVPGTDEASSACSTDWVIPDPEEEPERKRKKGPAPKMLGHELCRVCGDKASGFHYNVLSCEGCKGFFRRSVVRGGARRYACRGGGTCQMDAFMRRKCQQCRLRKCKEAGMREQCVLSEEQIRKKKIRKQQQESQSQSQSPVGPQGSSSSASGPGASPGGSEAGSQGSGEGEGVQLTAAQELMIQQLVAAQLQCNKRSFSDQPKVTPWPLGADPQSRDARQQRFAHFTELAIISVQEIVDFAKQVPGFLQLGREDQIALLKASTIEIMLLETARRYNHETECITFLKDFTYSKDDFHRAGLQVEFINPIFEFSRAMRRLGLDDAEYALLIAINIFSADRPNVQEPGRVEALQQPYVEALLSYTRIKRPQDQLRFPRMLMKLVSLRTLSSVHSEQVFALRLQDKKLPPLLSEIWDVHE
Sequence of Transcriptional activator Myb (Homo sapiens) (P10242 whole entry, looked up): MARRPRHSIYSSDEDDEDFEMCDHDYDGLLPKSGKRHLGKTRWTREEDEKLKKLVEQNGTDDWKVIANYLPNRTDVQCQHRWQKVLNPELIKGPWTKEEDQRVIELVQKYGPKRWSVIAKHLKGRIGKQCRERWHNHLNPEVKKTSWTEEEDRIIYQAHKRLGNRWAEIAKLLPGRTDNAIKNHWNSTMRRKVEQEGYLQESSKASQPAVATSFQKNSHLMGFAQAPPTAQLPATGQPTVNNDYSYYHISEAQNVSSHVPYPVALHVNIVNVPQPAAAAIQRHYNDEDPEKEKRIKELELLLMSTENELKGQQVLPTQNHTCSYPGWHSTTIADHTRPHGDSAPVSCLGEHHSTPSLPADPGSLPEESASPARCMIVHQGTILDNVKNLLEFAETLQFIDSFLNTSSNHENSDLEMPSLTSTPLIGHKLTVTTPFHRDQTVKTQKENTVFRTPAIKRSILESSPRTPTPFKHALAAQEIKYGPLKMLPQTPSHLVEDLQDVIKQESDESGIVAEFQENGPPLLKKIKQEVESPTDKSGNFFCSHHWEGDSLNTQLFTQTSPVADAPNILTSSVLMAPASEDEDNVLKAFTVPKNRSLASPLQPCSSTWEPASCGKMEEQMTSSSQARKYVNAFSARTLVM
Sequence of Bile acid receptor (Homo sapiens) (Q96RI1 whole entry, looked up, the tested form may be a part): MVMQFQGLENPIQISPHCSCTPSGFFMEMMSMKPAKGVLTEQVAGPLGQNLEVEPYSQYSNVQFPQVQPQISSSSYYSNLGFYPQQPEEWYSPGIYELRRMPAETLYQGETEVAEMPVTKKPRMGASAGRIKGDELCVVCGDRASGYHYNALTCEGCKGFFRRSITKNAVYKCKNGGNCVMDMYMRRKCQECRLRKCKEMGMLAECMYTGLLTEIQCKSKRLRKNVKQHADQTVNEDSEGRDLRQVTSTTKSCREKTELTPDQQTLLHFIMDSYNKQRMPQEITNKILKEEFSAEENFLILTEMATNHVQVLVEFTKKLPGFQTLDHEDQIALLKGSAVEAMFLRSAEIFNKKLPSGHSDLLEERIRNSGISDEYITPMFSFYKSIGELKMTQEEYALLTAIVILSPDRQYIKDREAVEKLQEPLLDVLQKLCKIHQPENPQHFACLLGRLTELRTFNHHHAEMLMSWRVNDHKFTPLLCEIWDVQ
Sequence of Nuclear respiratory factor 1 (Homo sapiens) (Q16656 whole entry, looked up): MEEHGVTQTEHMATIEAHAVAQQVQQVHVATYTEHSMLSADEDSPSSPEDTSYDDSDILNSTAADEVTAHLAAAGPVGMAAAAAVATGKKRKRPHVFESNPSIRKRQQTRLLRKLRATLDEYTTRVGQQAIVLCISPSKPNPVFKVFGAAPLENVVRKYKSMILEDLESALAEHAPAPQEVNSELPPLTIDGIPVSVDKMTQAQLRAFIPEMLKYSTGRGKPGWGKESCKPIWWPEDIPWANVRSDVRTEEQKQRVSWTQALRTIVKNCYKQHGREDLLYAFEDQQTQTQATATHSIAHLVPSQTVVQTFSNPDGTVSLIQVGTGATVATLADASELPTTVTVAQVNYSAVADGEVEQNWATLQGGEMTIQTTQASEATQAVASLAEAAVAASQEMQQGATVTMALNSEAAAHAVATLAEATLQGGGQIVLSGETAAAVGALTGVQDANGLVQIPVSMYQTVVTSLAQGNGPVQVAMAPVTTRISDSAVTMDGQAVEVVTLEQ
Sequence of Oxysterols receptor LXR-alpha (Homo sapiens) (Q13133 whole entry, looked up, the tested form may be a part): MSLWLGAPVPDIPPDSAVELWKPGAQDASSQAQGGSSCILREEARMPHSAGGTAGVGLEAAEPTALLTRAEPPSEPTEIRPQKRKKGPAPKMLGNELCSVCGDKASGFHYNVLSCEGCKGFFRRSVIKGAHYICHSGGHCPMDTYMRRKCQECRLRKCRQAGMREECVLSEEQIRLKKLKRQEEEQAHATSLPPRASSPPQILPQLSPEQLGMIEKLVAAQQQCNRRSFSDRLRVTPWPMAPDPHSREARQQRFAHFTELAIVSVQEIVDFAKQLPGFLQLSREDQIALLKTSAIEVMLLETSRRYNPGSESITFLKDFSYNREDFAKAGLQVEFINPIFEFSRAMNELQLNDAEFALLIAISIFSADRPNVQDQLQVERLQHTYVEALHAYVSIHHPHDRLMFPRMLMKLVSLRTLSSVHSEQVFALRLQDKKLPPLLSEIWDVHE
Sequence of X-box-binding protein 1 (Homo sapiens) (P17861 whole entry, looked up): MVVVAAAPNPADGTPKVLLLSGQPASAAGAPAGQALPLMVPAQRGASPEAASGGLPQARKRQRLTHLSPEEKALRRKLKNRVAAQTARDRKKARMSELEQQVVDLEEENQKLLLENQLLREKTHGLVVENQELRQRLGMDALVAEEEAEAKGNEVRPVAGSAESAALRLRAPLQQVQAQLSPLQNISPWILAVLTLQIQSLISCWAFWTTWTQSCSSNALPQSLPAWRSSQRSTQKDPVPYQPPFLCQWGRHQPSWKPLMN
Sequence of Hepatocyte nuclear factor 4-alpha (Homo sapiens) (P41235 whole entry, looked up, the tested form may be a part): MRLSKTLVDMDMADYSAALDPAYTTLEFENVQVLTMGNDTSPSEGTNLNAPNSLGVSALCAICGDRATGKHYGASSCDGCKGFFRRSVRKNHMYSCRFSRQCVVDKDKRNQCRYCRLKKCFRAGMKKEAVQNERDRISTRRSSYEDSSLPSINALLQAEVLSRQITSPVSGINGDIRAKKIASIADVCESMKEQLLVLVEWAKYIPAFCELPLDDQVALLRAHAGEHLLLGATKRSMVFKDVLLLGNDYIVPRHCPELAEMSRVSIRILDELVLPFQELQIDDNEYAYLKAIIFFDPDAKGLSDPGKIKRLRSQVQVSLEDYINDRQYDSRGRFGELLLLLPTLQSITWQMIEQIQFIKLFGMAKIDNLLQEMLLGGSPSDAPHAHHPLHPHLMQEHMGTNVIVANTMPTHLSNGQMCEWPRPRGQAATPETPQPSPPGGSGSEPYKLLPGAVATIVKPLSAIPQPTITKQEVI
Sequence of Nuclear receptor subfamily 1 group I member 3 (Homo sapiens) (Q14994 whole entry, looked up, the tested form may be a part): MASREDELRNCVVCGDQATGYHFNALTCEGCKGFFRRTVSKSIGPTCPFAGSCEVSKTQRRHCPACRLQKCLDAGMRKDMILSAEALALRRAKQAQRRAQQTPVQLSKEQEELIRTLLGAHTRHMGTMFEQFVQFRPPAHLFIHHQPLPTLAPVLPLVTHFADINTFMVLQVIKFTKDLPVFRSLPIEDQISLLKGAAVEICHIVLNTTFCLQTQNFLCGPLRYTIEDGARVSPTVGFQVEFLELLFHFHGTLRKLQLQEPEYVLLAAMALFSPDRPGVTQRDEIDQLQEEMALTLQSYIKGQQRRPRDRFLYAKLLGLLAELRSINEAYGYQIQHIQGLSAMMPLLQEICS

For the molecule `FC(F)(F)COCC(F)(F)F`, the outcome in [1], in assay [2], in assay [3], in assay [4], in [5] and in assay [6] was inactive. Further, the molecule was classed as inactive in assay [7], in [8], in assay [9], in [10], in [11] and in assay [12].
For the molecule `C=CC(C)(O)CCC=C(C)C` (stereo not given), the call in [1], in assay [2], in assay [13], in assay [5], in assay [6] and in [7] was inactive. Further, the call in [14], in assay [8], in assay [9], in assay [10], in assay [15] and in [11] was inactive. Moreover, the molecule was classed as inactive in assay [12].
As for `COC(=O)c1cccnc1`, the outcome in assay [1], in assay [2], in [3], in assay [13], in assay [4] and in assay [5] was inactive. In addition, the molecule was classed as inactive in [16], in assay [6], in assay [14], in [17], in assay [9] and in assay [10]. The result in [11] and in assay [12] was inactive.
`CC1(C)COCN1`: the molecule was classed as inactive in assay [1], in assay [2], in assay [18], in [13], in assay [4] and in assay [5]. Moreover, the molecule was classed as inactive in assay [7], in assay [14], in assay [8], in [17], in assay [10] and in [11]. The molecule was classed as inactive in assay [12].
The AC50 is the midpoint of the concentration-response curve, whichever way the signal moves. Take `CCCCN(CCCC)C(=O)N(CCCC)CCCC`: the AC50 was 59.6 µM (active) in assay [1]; 7.92 µM (active) in [2]; 15.6 µM (active) in assay [7]; 42.9 µM (active) in assay [15]; 40.2 µM (active) in [12]. For the same molecule, the call in assay [13], in [5], in [6], in [9], in assay [10] and in assay [11] was inactive.
For the molecule `CCCCC1(COC(=O)CCC(=O)O)C(=O)N(c2ccccc2)N(c2ccccc2)C1=O`, the call in assay [1], in [2], in assay [19], in assay [13], in assay [9] and in assay [15] was inactive. The call in [11] and in assay [12] was inactive.
Regarding `NCc1ccco1`, the call in assay [1], in assay [2], in assay [13], in [5], in [7] and in assay [17] was inactive. Moreover, the molecule was classed as inactive in assay [10], in assay [11] and in [12].
`CCC(=O)O[C@@H]1C[C@H]2CC[C@]1(C)C2(C)C`: the outcome in [1], in [2], in [18], in assay [13], in assay [4] and in [5] was inactive. Moreover, the call in assay [6], in assay [8], in [10] and in assay [12] was inactive.
